An excerpt weighted towards active compounds, which were near 5.9% of everything screened.
VP16 counter: counter-screen for ROR gamma inhibitors: Gal4-VP16 reporter | Drosophila S2 Gal4-VP16 UAS-luciferase, luminescence, 20 h | Potency, µM (titrated, usually from 53.6 µM), for inactives: at the top dose activity, negative = inhibition, actives largely listed as inhibitors | 3.5% of 310,000 active | AID 2546;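 note: Gal4-VP16 expression switched on by copper sulfate through the metallothionein promoter; potency is the fitted concentration of half-maximal effect; nearly all actives have a fitted effect of over 50% in size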
FBPA coupling cs: coupling enzyme interference in Giardia aldolase counter-screen; coupling enzyme system counterscreen, AmpLite Red fluorescence; activity change, negative = inhibition, % at 58.2 µM, hits read low; 0.67% of 290,000 active; AID 2472; in the data active = activity change below about -30%
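Counterscreen of the coupled detection system alone, without aldolase: glyceraldehyde-3-phosphate coupling enzymes plus AmpLite Red readout. Compounds at 57.5 uM final, 10 min RT preincubation, 20 min RT reaction, fluorescence 525/598 nm.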
GALK inhibitor: inhibitors of human galactokinase | Potency, µM (series often up to 57.5 µM), for the others: at the top dose activity change, negative = inhibition, usual class: inhibitors | 0.007% of 270,000 active | Purified GALK, Kinase-Glo residual ATP luminescence | P51570; note: potency is the fitted concentration of half-maximal effect
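Quantitative HTS: GALK 5 nM, ATP 35 uM, galactose 100 uM, 1 h room temperature, then luciferase-based ATP detection.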
RORg inh: ROR gamma (mouse) transcription inhibition; Drosophila S2 Gal4-RORgamma UAS-luciferase reporter, 20 h; Potency, µM (highest dose often 53.6 µM), without a hit: at the top dose activity change, negative = inhibition, hits mostly inhibitors; 5.4% of 310,000 active; AID 2551; note: potency is the fitted concentration of half-maximal effect; nearly all actives have a fitted effect of over 60% in size
Target sequence (P51450 whole entry, looked up, the tested form may be a part): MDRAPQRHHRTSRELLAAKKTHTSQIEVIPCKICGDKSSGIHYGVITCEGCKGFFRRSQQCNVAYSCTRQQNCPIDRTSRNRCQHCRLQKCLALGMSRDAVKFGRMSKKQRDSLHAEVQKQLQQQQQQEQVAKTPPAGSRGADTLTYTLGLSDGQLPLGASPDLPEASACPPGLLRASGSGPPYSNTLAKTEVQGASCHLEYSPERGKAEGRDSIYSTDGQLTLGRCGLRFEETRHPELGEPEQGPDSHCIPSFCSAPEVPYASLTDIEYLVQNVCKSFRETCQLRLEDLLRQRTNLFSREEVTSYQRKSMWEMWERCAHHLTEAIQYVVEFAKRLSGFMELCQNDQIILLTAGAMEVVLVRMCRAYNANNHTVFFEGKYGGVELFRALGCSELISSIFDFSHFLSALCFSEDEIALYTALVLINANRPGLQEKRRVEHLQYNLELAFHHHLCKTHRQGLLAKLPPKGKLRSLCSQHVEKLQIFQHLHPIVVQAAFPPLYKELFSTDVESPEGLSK
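Stable Schneider cell line, Gal4 DNA-binding domain fused to ROR gamma, UAS-luciferase. Cmpd 1 hr RT → CuSO4 700 uM final → 20 hr RT → luciferase reagent 10 min → luminescence.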
rTrxR1 inhibitor: blocks rat thioredoxin reductase 1 | 1% of 390,000 active | O89049 | Potency, µM (titrated, usually from 114 µM), without a hit: at the top dose activity change, negative = inhibition, usual class: inhibitors | recombinant rTrxR1, NADPH fluorescence consumption, selenite substrate; note: potency is the fitted concentration of half-maximal effect; nearly all actives have a fitted effect of over 65% in size
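Rat TrxR1 (90 nM in the dispensed reagent) was pre-reduced with 400 uM NADPH for 5 min at room temperature, then incubated with compound for 15 min. After 400 uM selenite was added, NADPH fluorescence (Ex 340/Em 450 nm) was followed for 8 min.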
TrxR1 substrate: substrates of rat thioredoxin reductase 1. 0.01% of 390,000 active. purified TrxR1 substrate turnover, NADPH consumption readout. Potency, µM (series often up to 114 µM), for inactives: at the highest dose activity change, negative = substrate turnover. O89049; note: potency is the fitted concentration of half-maximal effect; nearly all actives have a fitted effect of over 50% in size
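Rat TrxR1, dispensed at 90 nM, was prereduced with 400 uM NADPH (final) for 5 min at ~22 deg C, then incubated with compound 15 min before 400 uM selenite. A first-read NADPH fluorescence drop versus no-compound background flagged substrates.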
Active calls of the source: *; [ ] = dose if it differs, or a comment. Unless noted, calls come from the whole dose curve; as a rule, active = well fitted curve in the direction sought with a large enough effect; inconclusive = small, poorly fitted or top-dose-only effect, or another doubt; inactive = no such curve, though single readings can be large; an effect the other way counts as inactive or inconclusive. % is set by controls: 0 for no effect and ±100 for the full control effect.

How did Nc1nc(-c2ccccn2)nc(N)c1Cc1c(F)cccc1Cl do in these assays?
VP16 counter: 11µM*; FBPA coupling cs: -4; GALK inhibitor: 0%; RORg inh: 2.8µM*; rTrxR1 inhibitor: 3%[57.1 µM]; TrxR1 substrate: -4%[57.1 µM]

How did Cc1ccnc(NC(=O)/C=C/c2ccccc2Cl)c1 do in these assays?
VP16 counter: 5.6µM*; FBPA coupling cs: -4; GALK inhibitor: 2%; RORg inh: 3.5µM*; rTrxR1 inhibitor: 25%; TrxR1 substrate: 5%[57.1 µM]

What do the screens show for `CC(=O)CCC(=O)OCC(=O)Nc1ccc(SC(F)F)cc1`?
VP16 counter: 24%; FBPA coupling cs: 0; GALK inhibitor: 1%; RORg inh: 3%; rTrxR1 inhibitor: 14%[57.1 µM]; TrxR1 substrate: 3%[57.1 µM]

How did COc1ccc(C(=O)O/N=C2\C(=O)N(C)c3ccccc32)cc1 do in these assays?
rTrxR1 inhibitor: 12%; TrxR1 substrate: 0%

What do the screens show for `C/C(=C\C(=O)c1ccccc1)NNC(=O)c1ccc(Cl)cc1`?
VP16 counter: 4.5µM*; FBPA coupling cs: -1; GALK inhibitor: -3%; RORg inh: 7.1µM*; rTrxR1 inhibitor: 15%; TrxR1 substrate: 4%

What do the screens show for `O=C(NCCc1ccccc1)C1COc2ccccc2O1` (stereo not given)?
VP16 counter: 3%; FBPA coupling cs: 2; GALK inhibitor: 1%; RORg inh: 24%; rTrxR1 inhibitor: 16%; TrxR1 substrate: 4%

Results for CCOc1ccc(OCc2ccc(C(=O)Nc3ccc(Cl)cn3)o2)cc1 ?
VP16 counter: inconclusive; FBPA coupling cs: -1; GALK inhibitor: 0%; RORg inh: inconclusive; rTrxR1 inhibitor: 14%[57.1 µM]; TrxR1 substrate: 3%

How did CCOC(=O)C(C)On1c(-n2nc(C)cc2C)nc2ccccc2c1=O (stereo not given) do in these assays?
VP16 counter: 6.3µM*; FBPA coupling cs: 0; GALK inhibitor: 2%; RORg inh: 2.5µM*; rTrxR1 inhibitor: inconclusive; TrxR1 substrate: -13%

How did Cc1cc(C)c(C)c(Oc2ncnc(N)c2[N+](=O)[O-])c1 do in these assays?
VP16 counter: -2%; FBPA coupling cs: 4; GALK inhibitor: 1%; RORg inh: 13%; rTrxR1 inhibitor: -2%; TrxR1 substrate: -7%

Results for Cc1sc2nc(CN3CCC(C)CC3)nc(Cl)c2c1C ?
VP16 counter: 4%; FBPA coupling cs: 0; GALK inhibitor: 2%; RORg inh: 18µM*

Results for CC(=O)c1ccc(-c2cccc(-c3nc4ccccn4c3NC3CCCCC3)c2)cc1 ?
rTrxR1 inhibitor: 8%[57.1 µM]; TrxR1 substrate: -2%[57.1 µM]

Results for CNC(=S)Nc1ccc(OCc2ccccc2)cc1 ?
VP16 counter: inconclusive; FBPA coupling cs: 3; GALK inhibitor: -1%; RORg inh: 4µM*; rTrxR1 inhibitor: -2%; TrxR1 substrate: -5%

What do the screens show for `COc1ccc(CN(Cc2nc3ccccc3c(=O)[nH]2)C(=O)C(C)(C)C)cc1`?
VP16 counter: -5%; FBPA coupling cs: 0; GALK inhibitor: 0%; RORg inh: 13µM*; rTrxR1 inhibitor: -16%; TrxR1 substrate: -3%

What do the screens show for `CCNC(=S)NNC(=O)c1cccnc1`?
VP16 counter: -5%; FBPA coupling cs: 0; GALK inhibitor: -4%; RORg inh: -2%; rTrxR1 inhibitor: -28%; TrxR1 substrate: 10%

Results for O=C(O)c1cc(O)c2c(c1)[C@H]([C@H]1c3cc(C(=O)O)cc(O)c3C(=O)c3c(O[C@@H]4OC(CO)C(O)C(O)C4O)cccc31)c1cccc(O[C@@H]3OC(CO)C(O)C(O)C3O)c1C2=O (stereo not given in full) ?
VP16 counter: -19%; FBPA coupling cs: -39*; RORg inh: -36%

How did COc1cccc2c(N/N=C/c3ccccc3)cc(C)nc12 do in these assays?
VP16 counter: 10%; FBPA coupling cs: 1; GALK inhibitor: -6%; RORg inh: 12%; rTrxR1 inhibitor: 39%[11.4 µM]; TrxR1 substrate: 4%

Screens deposited in PubChem BioAssay by National Center for Advancing Translational Sciences (NCATS).
